# Bioassay records: PubChem, Sanford-Burnham Center for Chemical Genomics
# Mac1 fbg inh: blocks human CD11b/CD18 adhesion to fibrinogen. K562 CD11b/CD18 adhesion to fibrinogen, ATPlite luminescence; Mn2+ added to activate the integrin. hit rate 0.54% among 93,000. inhibition, % at 10 µM;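 active means primary inhibition of 50% or more at 10 µM, then 40% or more on retest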
# CYP2C9 act: CYP2C9 (human) activation; recombinant CYP2C9, luciferin-H conversion, luminescence; active compounds read high; factor 1 = untreated enzyme, 0 = blocked; activation factor at 5 µM; hit rate 1.4% among 96,000; AID 1024;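 active means activation factor of 2 or more for CYP2C9 at a 5 µM dose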;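 further: 0 = sulfaphenazole-blocked wells and 1 = vehicle-only wells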
# CYP2C19 activ: increases human CYP2C19 enzyme activity. P33261. recombinant CYP2C19, luciferin-H EGE luminescence; active compounds read high; 0 = fully inhibited enzyme, 1 = untreated enzyme. activation factor at 5 µM. 96,000 tested, under 10 active. AID 1025;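 active means activation factor of at least 2 at 5 µM in the primary screen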;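 further: 0 = wells with 2.5 mM tranylcypromine and 1 = vehicle-only wells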
# Target sequence (P33261 whole entry, looked up): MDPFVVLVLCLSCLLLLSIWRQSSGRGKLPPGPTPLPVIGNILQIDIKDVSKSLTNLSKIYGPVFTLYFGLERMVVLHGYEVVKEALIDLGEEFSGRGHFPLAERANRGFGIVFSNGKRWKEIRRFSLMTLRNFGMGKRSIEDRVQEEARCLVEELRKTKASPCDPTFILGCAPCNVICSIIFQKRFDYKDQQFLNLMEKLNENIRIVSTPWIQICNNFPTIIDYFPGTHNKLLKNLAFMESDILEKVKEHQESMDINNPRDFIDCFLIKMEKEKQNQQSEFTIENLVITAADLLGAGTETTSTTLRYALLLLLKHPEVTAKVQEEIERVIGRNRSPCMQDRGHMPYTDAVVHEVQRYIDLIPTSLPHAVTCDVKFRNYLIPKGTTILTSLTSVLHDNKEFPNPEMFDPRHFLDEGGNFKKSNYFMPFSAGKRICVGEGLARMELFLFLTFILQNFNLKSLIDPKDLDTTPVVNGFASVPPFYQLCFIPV
# Mac1 fbg enh: CD11b/CD18-fibrinogen binding enhancement | P05107+P11215 | K562 CD11b/CD18 adhesion to fibrinogen, ATPlite luminescence | activation, % at 10 µM | hit rate 0.07% among 93,000;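 active means 10 µM primary screen giving 50% or more activity, confirmed by 40% or more on retest at that dose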
# CYP2C19 inh: blocks human cytochrome P450 2C19; P33261; inhibition, % at 5 µM; CYP2C19 Supersomes, luciferin-H EGE luminescence, 30 min; hit rate 21% among 96,000;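 active means CYP2C19 inhibition above a set limit at 5 µM in the primary screen, cut at about 50% in these data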;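 further: plate controls were negative control wells for no effect and 2.5 mM tranylcypromine positive control for full effect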
# CYP2C9 inhib: inhibitors of human CYP2C9 | hit rate 20% among 96,000 | P11712 | inhibition, % at 5 µM | CYP2C9 Supersomes, luciferin-H conversion, luminescence;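 active means blocking of liver enzyme CYP2C9 beyond about 50% at 5 µM, limit read from the data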
# Starred values were filed as active, the others as inactive; x = not tested or not shown. In the library only some 28% were active in any assay of this set; here they are far more common.
SMILES,Mac1 fbg inh,CYP2C9 act,CYP2C19 activ,Mac1 fbg enh,CYP2C19 inh,CYP2C9 inhib
CCOc1ccccc1-n1c(SCC(=O)NC(C)CC)nnc1-c1ccoc1C (stereo unspecified),11,0.8,1,0,-1,16
CCC(CO)NCc1ccc(-c2ccccc2)cc1 (stereo unspecified),10,x,x,2,x,x
CC1=C(C(=O)Nc2ccccc2)C(c2cccs2)n2nnnc2N1 (stereo unspecified),4,0.7,0.6,1,37,34
COc1cc2c(cc1OC)CN(CC(=O)Nc1ccc(C#N)cc1)CC2,6,0.8,0.8,1,23,24
CCOc1ccccc1NC(=O)CCSc1nc2n[nH]c(C)c2c(=N)n1-c1ccccc1Cl,-25,0.2,0.3,14,71*,77*
Cc1c(C2OC(=O)C3(CCCCC3)C(=O)C2(C)C)c(=O)n(-c2ccccc2)n1C (stereo unspecified),-18,0.9,0.7,6,30,5
CCn1c(=O)n(CC)c2cc(S(N)(=O)=O)ccc21,-3,0.9,1,10,2,9
COC(=O)C1=CNC=C(C(=O)OC)C1c1ccccc1Cl,-6,0.3,0.2,-2,84*,70*
Brc1ccc(-c2nc(-c3cccnc3)no2)o1,-12,0.5,0.1,-4,85*,47
CSc1ccccc1NC(=O)CN(C)S(=O)(=O)c1ccc(F)cc1,-36,3.6*,0.6,0,41,-265
O=C(O)CCCc1nc2ccccc2s1,0,1,0.4,6,55*,4
COc1cc2c(cc1NC(=O)CN1C(=O)NC3(CCc4ccccc43)C1=O)oc1ccccc12 (stereo unspecified),12,0.6,1,-1,2,38
CN(C)S(=O)(=O)Nc1ccc2c(c1)Cc1ccccc1-2,-4,0.1,0.6,-5,43,94*
CC(C)(C)c1ccc(C(=O)C=[N+]=[N-])cc1,-24,1.2,1.2,1,-23,-22
O=C(c1ccc(C#CC2(O)CCCCC2)cc1)N1CCN(Cc2ccccc2)CC1,-8,0.7,0.8,0,23,33
COc1ccccc1-c1cc(C(=O)Nc2cccnc2)no1,15,2.1*,0.7,0,27,-109
O=C1CN(C(=O)COC(=O)c2cccc(OCc3ccccc3)c2)c2ccccc2N1,-6,x,x,8,x,x
COc1ccc(CN2CCCCC2C)c(C)c1C (stereo unspecified),0,1,0.8,-2,18,1
O=C1/C(=C/c2cccnc2)Oc2cc(OS(=O)(=O)c3ccc(F)cc3)ccc21,-40,0.2,0.6,2,45,84*
CCCCNc1cc(C)nc(NCc2ccccc2)n1,85*,0.8,0.7,-13,28,16
Cc1ccccc1OC1C(=O)N(Cc2ccc3c(c2)OCO3)C1c1sccc1C (stereo unspecified),x,0.2,0.3,x,74*,82*
CC(C)(CC(=O)N1CCN(c2ccc(Cl)cc2)CC1)CC1=NS(=O)(=O)c2ccccc2N1,-12,0.2,0.4,-7,64*,79*
Cc1cc(C)cc(NC(=S)N2CCN(c3ncccn3)CC2)c1,-4,x,x,-6,x,x
Cc1cccc2sc(NC(=O)CCNS(=O)(=O)c3cccc4nonc34)nc12,-12,0.4,0.3,0,72*,58*
C=CCn1c(SCC(=O)c2[nH]c(C)c(C(=O)OCC)c2C)nc2scc(-c3ccc(OC)c(OC)c3)c2c1=O,12,x,x,27,x,x
SMILES,Mac1 fbg inh,CYP2C9 act,CYP2C19 activ,Mac1 fbg enh,CYP2C19 inh,CYP2C9 inhib
Cc1nc(=O)c(-c2ccccc2)c(C)n1-c1ccc(O)c(C(=O)O)c1,-3,0.9,1,-1,4,6
N#Cc1nc(Cc2cccc3ccccc23)oc1NCCN1CCCCC1,4,1,1,-2,-4,-5
Cc1ccc(S(=O)(=O)N2CCN(S(=O)(=O)c3ccc(C)cc3)C2c2ccccc2)cc1,16,1.4,0.2,1,79*,-42
Cc1ccc([N+](=O)[O-])cc1-c1[nH]c(-c2ccc(O)c(O)c2)nc1-c1ccccc1,4,0.1,0.5,-2,52*,88*
Cc1ccc(-c2n[nH]c3c2CCC3)cc1,-7,0.6,0.3,1,66*,43
O=C(CSc1nc2ccccc2n1CCc1ccccc1)NC1CC1,-10,x,x,-7,x,x
COC(CN1C(=O)C(O)=C(C(C)=O)C1c1ccccn1)OC (stereo unspecified),-2,0.8,0.9,0,7,15
Cn1c(CCCOc2ccc(Cl)cc2Cl)nnc1SCC(=O)Nc1cccc(F)c1,6,x,x,2,x,x
COc1cccc(C2/C(=C(\O)c3c(C)nc4c(C)cccn34)C(=O)C(=O)N2CCCN(C)C)c1 (stereo unspecified),-2,1.1,0.9,0,5,-6
Cc1ccc(NC(=O)NCc2ccc3c(c2)OCO3)cc1,-2,0.7,0.5,2,51*,31
CCN1CCN(c2nc3c(C)cccn3c(=O)c2/C=C(\C#N)S(=O)(=O)c2ccc(C)cc2)CC1,-17,0.1,0.7,-3,33,89*
Cc1c(Cl)cccc1N1C(=O)CC(N(O)c2ccccc2)C1=O (stereo unspecified),-14,2.6*,0.1,0,94*,-156
O=C(NNC(=O)c1ccc(SCC2CCCO2)c([N+](=O)[O-])c1)c1ccc(Cl)c([N+](=O)[O-])c1 (stereo unspecified),1,0.3,0.9,13,12,74*
CCCCOP(=O)(OCCCC)C1(NS(=O)(=O)c2ccccc2)C=CC(=O)c2ccccc21 (stereo unspecified),6,0.4,0.5,1,47,60*
COc1ccc(CC(=O)Nc2ccc(S(=O)(=O)NC(C)C)cc2)cc1,11,0.4,0.4,-1,62*,60*
CCSc1nnc(NC(=O)CSc2nccn2-c2cccc(C)c2)s1,x,0.4,0.7,x,33,63*
CCOC(=O)C1=C(c2ccccc2)N=C2SCC(=O)N2C1c1cccc(OC)c1 (stereo unspecified),2,0.5,0.1,7,87*,54*
CC(=O)c1ccc(NS(=O)(=O)c2ccc(CC(C)C)cc2)cc1,28,0.1,0.3,-1,67*,86*
Cc1ccc(S(=O)(=O)/C(C#N)=C/c2c(N3CC(C)OC(C)C3)nc3c(C)cccn3c2=O)cc1 (stereo unspecified),10,0.3,0.9,-1,7,72*
COc1ccc(CCNC(=O)CCC2COc3ccccc3O2)cc1OC (stereo unspecified),x,0.3,0.6,x,36,68*
